Nine compounds from PubChem BioAssay (NCI) can be followed below.

Molecules are shown by their SMILES. The panel holds about 83,000 compounds, 20% with a hit somewhere; the sample as a whole holds those more often.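 Values shown are percent growth following 48 h exposure of cells in 96-well plates to a single concentration of compound; below 10 was considered active.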 Unmarked numbers belong to inactive results. Calls of active or inactive are those of the source.

Common to all, as to test: NCI-60 one-dose screen, 48 h (100 = growth as untreated, 0 = no growth, -100 = all killed)
Common to all, as to conditions: 10 µM unless noted

For assay [1], the system named is SK-MEL-2 melanoma.
For assay [2], the system named is EKVX NSCLC.
The subject of assay [3] is SN12C renal.
The subject of assay [4] is UO-31 renal.
Assay [5] concerns TK-10 renal.
Assay [6] has as its system ACHN renal.
Assay [7] deals with CAKI-1 renal.
Assay [8] relates to A498 renal.
Assay [9] relates to MOLT-4 leukemia.
The subject of assay [10] is SR leukemia.
Assay [11] concerns RPMI-8226 leukemia.
For assay [12], the system named is OVCAR-8 ovarian.
For assay [13], the system named is OVCAR-4 ovarian.
The subject of assay [14] is SK-OV-3 ovarian.
Assay [15] deals with IGROV1 ovarian.
The test system of assay [16] is OVCAR-3 ovarian.
The subject of assay [17] is HS 578T breast.
Assay [18] relates to NCI/ADR-RES ovarian.
The test system of assay [19] is OVCAR-5 ovarian.

For the compound `CC1CC2Oc3ccc(Cl)cc3C(=O)N2O1` (stereo unspecified), the growth in assay [1] is 98.6%; in assay [2] it was 109%; in [3], 105%; in assay [4], 92.9%; in [5] it was 96.8%; in assay [6], 102%. For the same compound, the growth in [7] is 97.1%; in [8], 86.9%; in assay [9], 105%; in assay [10], 98.2%; in assay [11], 91.1%; in [12], 107%. For the same compound, the growth is 117% in [13]; 100% in assay [14]; 125% in assay [15]; 114% in assay [16]; 102% in assay [17]; 107% in [18].

Turning to `N#Cc1c(-c2ccccc2)cc(-c2ccc(Nc3nc(Nc4ccc(F)cc4)nc(Nc4ccc(F)cc4)n3)cc2)nc1N`, the growth in assay [1] is 79.7%; in [2] it was 88.9%; in assay [3] it was 90.3%; in assay [4], 90.4%; in assay [5], 94%; in assay [6], 107%. Further, the growth was 99.8% in [7]; 91.7% in assay [8]; 17.3% in assay [9]; 0.591% (active) in assay [10]; 14.9% in assay [11]; 97.2% in [12]. Further, the growth in assay [19] was 70.9%; in assay [14], 100%; in assay [15], 95.5%; in [17] it was 87.8%; in [18] it was 76.1%.

Take `CCCCCCCC/C=C\CCCCCCCCOc1ccccc1CC(=O)NCC[N+](C)(C)C`: the growth in assay [1] is 96.4%; in assay [2], 83.4%; in [3], 67.5%; in assay [4] it was 79.6%; in assay [5], 9.37% (active); in assay [6], 68.2%. For the same compound, the growth in assay [7] was 50.7%; in assay [8] it was 100%; in assay [9] it was 77.3%; in [10], 23.6%; in assay [11] it was 56.1%; in assay [12] it was 64.4%. In addition, the growth in [14] is 81.9%; in assay [15], 28.9%; in assay [16], 83.2%; in assay [17], 91.8%; in [18], 104%.

As to `c1cc2ccc3cc2cc1CNCCOCCNCc1ccc2ccc(cc2c1)CNCCOCCNC3`, the growth in assay [1] is -63.5% (active); in [2] it was 21.4%; in [3] it was -19.9% (active); in [4], 73.7%; in assay [5], 8.5% (active); in [6] it was 70%. Further, the growth was 15.4% in assay [7]; 31.7% in [8]; 4.08% (active) in [9]; 10.1% in [10]; 0.51% (active) in assay [11]; -3.14% (active) in assay [12]. The growth in assay [13] was -40.4% (active); in assay [15], -4.09% (active); in assay [16] it was -40% (active); in assay [17], -17.6% (active); in assay [18], 105%.

Take `CN(C)CC1=NC2SC=C(c3ccccc3)C2C(=O)N1CC#N` (stereo unspecified): the growth in assay [1] is 104%; in assay [2] it was 95.9%; in assay [3] it was 109%; in [4], 13.2%; in [5], 95.3%; in [6] it was 104%. Moreover, the growth in assay [7] was 97.5%; in assay [8] it was 103%; in assay [9], 82%; in assay [10] it was 70.4%; in assay [11], 49.6%; in assay [12] it was 97.1%. Moreover, the growth was 89.7% in assay [19]; 85.3% in [13]; 119% in assay [14]; 110% in assay [16]; 118% in assay [17]; 98.1% in assay [18].

`c1ccc2c(c1)nc(CN1CCOCC1)n1cc(N3CCCC3)nc21`: the growth was 106% in assay [1]; 87.2% in assay [2]; 97.7% in [3]; 75.1% in assay [4]; 114% in [5]; 104% in assay [6]. The growth in assay [7] was 99.5%; in [8], 98.7%; in assay [9], 99%; in assay [10] it was 87%; in assay [11], 62.6%; in assay [12] it was 94.5%. Also, the growth was 111% in [13]; 89.8% in assay [14]; 110% in assay [16]; 92.5% in [17]; 99% in [18].

For `Cc1ccc(C(=O)C2=C(O)C(=O)N(Cc3cccnc3)C2c2ccccc2F)o1` (stereo unspecified), the growth in assay [1] was 92.1%; in assay [2], 97.7%; in assay [3], 95.7%; in [4] it was 93.3%; in [5], 104%; in [6], 98.5%. Also, the growth in [7] was 105%; in [8], 95%; in assay [9] it was 90.3%; in assay [10], 97.3%; in assay [12], 92.6%; in assay [19], 101%. Further, the growth in assay [13] was 106%; in [14], 94.5%; in [15], 68.2%; in assay [16] it was 97.4%; in [17] it was 102%; in [18], 98.9%.

On to `O=c1c2c3c(sc2n2c(-c4cc(-c5ccccc5)nn4-c4ccccc4)nnc2n1Cc1ccccc1)CCCC3`, for which the growth in assay [1] was 102%; in assay [2], 101%; in assay [3], 98%; in [4], 36.7%; in [5], 126%; in assay [6], 106%. Besides, the growth in assay [7] is 20.9%; in assay [8], 141%; in assay [9], 19.1%; in assay [10] it was 13.2%; in assay [11], 14.2%; in [12], 49.5%. Besides, the growth in [19] was 113%; in assay [14] it was 133%; in [16], 101%; in [17], 356%; in assay [18] it was 80.4%.

Turning to `Cc1ccc(-n2c(-c3ccccc3)c(-c3ccccc3)c3c(SCC(=O)n4[nH]c(N)cc4=O)ncnc32)cc1`, the growth in assay [1] is 108%; in assay [2], 87.2%; in assay [3] it was 99.2%; in assay [4], 71.9%; in assay [5], 104%; in [6], 91.2%. Moreover, the growth was 88.4% in [7]; 114% in [8]; 87.3% in [9]; 103% in assay [10]; 81.9% in [11]; 83.2% in [12]. Further, the growth was 96% in assay [13]; 79.5% in [14]; 79.8% in assay [15]; 106% in [17]; 105% in [18].
